The record followed here is PubChem BioAssay (Tox21).

Structures are written as SMILES. Several values for one entry are separate records, joined by “and”; a condition that tells them apart may be missing. Equal entries are not always repeated. Results filed as inconclusive are left out. Activity calls are given as the source filed them. Unless noted, the call rests on the fitted dose curve; in most records, active means well fitted curve in the direction sought with a large enough effect in the repeat runs; inconclusive means weak or mixed curves; inactive means no such curve, though single readings can be large; an effect the other way counts as inactive or inconclusive.

The nature of experiment [1]: qHTS assay for small molecule agonists of the p53 signaling pathway - cell viability (AID 651633; calls by dose curve; further: nearly all actives have a fitted effect of over 30% in size; further: potency means the concentration at half of the fitted maximal effect). The following applies: p53RE-bla HCT-116 viability, ATP luminescence, 16 h; series mostly up to 83.3 µM. An outline of the steps:
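p53RE-bla cells, seeded at 4,000 per well and rested 5 h at 37 C/5% CO2, received compounds in DMSO for 16 h at 37 C. CellTiter-Glo was then added, and luminescence was read after 30 min at room temperature to gauge cytotoxicity.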
On the technique in general: qHTS replaces the single test concentration by a dilution series.

Experiment [2] can be described thus: qHTS assay for small molecules that induce genotoxicity in human embryonic kidney cells expressing luciferase-tagged ATAD5 - cell viability (AID 651634; calls by dose curve; further: nearly all actives have a fitted effect of over 25% in size; further: potency means the concentration at half of the fitted maximal effect). Conditions: HEK293T ATAD5-luc cells viability, CellTiter-Fluor, 15.5 h; series mostly up to 83.3 µM. The method in brief:
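Cytotoxicity counter-readout: after 15.5 hr compound treatment at 37C, live-cell protease activity in ATAD5-luciferase HEK293T cells measured by CellTiter-Fluor fluorescence, 30 min development at 37C.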

Experiment [3] is described as follows: qHTS assay for small molecule disruptors of the mitochondrial membrane potential - cell viability (AID 720634; calls by dose curve; further: nearly all actives have a fitted effect of over 20% in size; further: potency means the concentration at half of the fitted maximal effect). The following applies: HepG2 viability, ATP luminescence (CellTiter-Glo), 1 h; series mostly up to 83.2 µM. An outline of the steps:
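Cytotoxicity was quantified from ATP content by CellTiter-Glo luminescence in the same wells as the MMP dye read-out. HepG2 (2,000 cells/well) were plated overnight and exposed to compounds for 1 hr at 37 C.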

A short description of experiment [4]: qHTS assay for small molecule disruptors of the mitochondrial membrane potential (AID 720635). Further: potency means the concentration at half of the fitted maximal effect. The following applies: HepG2 mitochondrial membrane potential, Mito-MPS dye ratio; series mostly up to 83.2 µM. An outline of the steps: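 HepG2 cells (2,000/well) attached overnight at 37C, then took compound for 1 hr at 37C, 5% CO2. Mito-MPS dye was added for 30 min; fluorescence was read at 490/535 nm (monomers) and 540/590 nm (aggregates).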

Experiment [5] is described as follows: qHTS assay to test for compound auto fluorescence at 590 nm (red) in HepG2 cells (AID 720674). Conditions: HepG2 autofluorescence, red 540/590 nm, 1 h; series mostly up to 46 µM. The method in brief:
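Intrinsic compound fluorescence in the red window (Ex/Em 540/590 nm) is measured in attached HepG2 cells exposed for 1 hr, DMSO vehicle as baseline, benchmarked to Rose Bengal sodium.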

The nature of experiment [6]: qHTS assay to test for compound auto fluorescence at 535 nm (green) in HepG2 cells (AID 720675). Further: potency means the concentration at half of the fitted maximal effect. The following applies: green autofluorescence 485/535 nm, 1 h; series mostly up to 46 µM.
Experiment [7] is described as follows: qHTS assay to test for compound auto fluorescence at 460 nm (blue) in HEK293 cells (AID 720678). Conditions: blue autofluorescence 405/460 nm; series mostly up to 46 µM. An outline of the steps: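 Blue read-out at excitation 405 nm and emission 460 nm follows overnight compound exposure of HEK293 cells at 37C in 5% CO2. Activity is given as auto fluorescence equivalency to triamterene.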

The nature of experiment [8]: qHTS assay to test for compound auto fluorescence at 590 nm (red) in HEK293 cells (AID 720679). The following applies: red autofluorescence 540/590 nm; series mostly up to 46 µM. An outline of the steps:
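Red channel, Ex/Em 540/590nm; signal expressed as equivalency to Rose Bengal sodium. HEK293, 2,000 cells/well, 10% dialyzed FBS; 23 nL compound pinned after 4-5 hr attachment; overnight 37C/5% CO2 before reading.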

Experiment [9] in a line: qHTS assay for small molecules that induce genotoxicity in human embryonic kidney cells expressing luciferase-tagged ATAD5 (AID 651632). Further: nearly all actives have a fitted effect of over 15% in size. Further: potency means the concentration at half of the fitted maximal effect. The following applies: HEK293T ATAD5-luciferase induction, 16 h; series mostly up to 83.3 µM. The method in brief:
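A rise in luciferase signal from ATAD5-tagged HEK293T cells marks genetic stress. Cells were exposed to compounds for 16 hr at 37C, 5% CO2, then luciferase was quantified after a 30 min room-temperature incubation with Amplite.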

For the molecule `SC1CCCCC1`, the Potency entry in experiment [1], in experiment [2], in [3], in [6] and in experiment [7] was “inactive” throughout. Besides, the Potency in [4] is 50.5 µM (active). For the same molecule, the molecule was classed as inactive in experiment [5] and in experiment [8].
As for `CCCCCCCCCC[N+](C)(CCCCCCCCCC)CCC[Si](OC)(OC)OC`, the Potency is 48.6 µM (active) in experiment [1], 48.6 µM (active) in experiment [2] and 54.5 µM (active) in experiment [3]. For the same molecule, the outcome in [5] and in experiment [8] was inactive. The Potency entry in experiment [6] and in experiment [7] was “inactive” each time.
Take `CNCCC=C1c2ccccc2CCc2ccccc21`: the Potency result in [1], in experiment [3], in experiment [6] and in experiment [7] was “inactive” in each case. The call in experiment [5] and in experiment [8] was inactive.
As to `Clc1nc(C(Cl)(Cl)Cl)c(Cl)c(Cl)c1Cl`, the Potency was 61.1 µM (active) in experiment [1] and 48.6 µM (active) in experiment [2]. Also, the Potency entry in experiment [3], in experiment [6] and in experiment [7] was “inactive” each time. Besides, the call in experiment [5] and in experiment [8] was inactive.
As for `O=C1CCCCCCCCCCCCCC1`, the Potency entry in [1], in [2], in experiment [3], in experiment [6] and in experiment [7] was “inactive” in each case. Moreover, the call in [5] and in experiment [8] was inactive.
As to `Cc1ccc2nc(-c3ccc(N)cc3)sc2c1S(=O)(=O)O`, the Potency entry in experiment [1], in experiment [2] and in experiment [6] was “inactive” in each case. The call in experiment [5] and in experiment [8] was inactive.
On to `CC1=C(/C=C/C(C)=C/C=C/C(C)=C\C(=O)O)C(C)(C)CCC1`, for which the Potency entry in experiment [9], in [3], in experiment [6] and in experiment [7] was “inactive” in each case. Besides, the Potency in [4] was 61.3 µM (active). In addition, the outcome in [8] was inactive.
As for `CCC(NC(C)C)C(O)c1ccc(O)c(O)c1` (stereo unspecified), the Potency result in [1], in experiment [2], in experiment [3], in experiment [4], in experiment [6] and in experiment [7] was “inactive” throughout. The molecule was called inactive in [5] and in experiment [8].
As to `COc1cccc(-c2ccc(/C=C\CN3CCCCCC3)cc2Cl)c1`, the Potency entry in experiment [9], in experiment [2], in [3], in [6] and in experiment [7] was “inactive” throughout. The molecule was called inactive in experiment [5] and in [8].
As for `CCN(CC)CC#CCOC(=O)C(O)(c1ccccc1)C1CCCCC1` (stereo unspecified), the Potency result in [2] and in experiment [7] was “inactive” in each case. Besides, the result in experiment [5] and in experiment [8] was inactive.
With `O=C(CCN1CCC(c2ccccc2)C1)c1ccc2c(c1)OCCO2` (stereo unspecified), the Potency result in experiment [9], in [2], in [3], in experiment [4], in experiment [6] and in experiment [7] was “inactive” each time. Moreover, the outcome in experiment [5] and in experiment [8] was inactive.
`CCCCCCCC1CCC(=O)O1` (stereo unspecified): the Potency result in experiment [6] and in [7] was “inactive” throughout. The molecule was called inactive in [8].
`CS(=O)(=O)c1ccc([C@@H](CC2CCCC2)C(=O)Nc2cnccn2)cc1Cl`: the Potency in [3] was 34.4 µM (active); in experiment [4], 61.1 µM (active). Besides, the result in experiment [5] and in experiment [8] was inactive. Besides, the Potency entry in [6] and in experiment [7] was “inactive” throughout.
For the molecule `CCCCCCCC/C=C\CCCCCCCC(=O)N(CCO)CCO`, the Potency result in experiment [9], in experiment [2], in experiment [3], in experiment [6] and in experiment [7] was “inactive” each time. In addition, the outcome in experiment [5] and in experiment [8] was inactive.
`CC(Cc1ccc(O)c(O)c1)C(C)Cc1ccc(O)c(O)c1` (stereo unspecified): the Potency entry in experiment [2], in [3], in experiment [6] and in experiment [7] was “inactive” throughout. Also, the Potency in experiment [4] is 13.7 µM (active). Moreover, the molecule was classed as inactive in experiment [5] and in experiment [8].
As to `C=CC(N)CCC(=O)O` (stereo unspecified), the Potency result in [9], in [2], in experiment [3], in [6] and in experiment [7] was “inactive” in each case. The molecule was classed as inactive in experiment [8].
For `CCN1\C(=C/C=C/C=C/c2sc3ccccc3[n+]2CC)Sc2ccccc21`, the Potency result in experiment [9], in experiment [3], in [6] and in [7] was “inactive” in each case. For the same molecule, the Potency in experiment [2] is 23.7 µM (active) and 26.6 µM (active); in [4], 33.5 nM (active) and 266 nM (active). Moreover, the outcome in experiment [5] and in experiment [8] was inactive.
With `COc1ccc2ccccc2c1`, the molecule was classed as inactive in [5] and in experiment [8]. Besides, in experiment [7], the Potency result is “inactive”.
As to `C(=C\c1ccncc1)/c1ccccc1`, the Potency is 23.7 µM (active) in experiment [9]; 3.76 µM (active) and 10.6 µM (active) in [4]. Moreover, the Potency entry in [2], in experiment [3], in [6] and in [7] was “inactive” throughout. Besides, the result in experiment [5] and in experiment [8] was inactive.
In the case of `CCCCCCCCCCCCCCCCCCNC(=O)OC1CCN(C(=O)OC[C@H](COC(=O)N(Cc2cccc[n+]2CC)C(=O)c2ccccc2OC)OC)CC1`, the Potency entry in experiment [9], in experiment [6] and in [7] was “inactive” throughout. In addition, in [1], the Potency was 26.6 µM (active). The call in experiment [5] and in experiment [8] was inactive.
On to `CN1CCN(CCCN2c3ccccc3Sc3ccc(C(F)(F)F)cc32)CC1`, for which the Potency entry in experiment [9], in experiment [6] and in experiment [7] was “inactive” throughout. For the same molecule, in experiment [1], the Potency is 29.8 µM (active). The molecule was called inactive in [5] and in [8].
`CC(O)(c1ccc(Cl)cc1)c1ccc(Cl)cc1`: the Potency result in experiment [9], in experiment [2], in experiment [6] and in [7] was “inactive” each time. In experiment [4], the Potency is 27.3 µM (active). The molecule was called inactive in experiment [5] and in [8].
Consider `CCCCCCCCCCCCN1CCCC1=O`, for which the figures for the Potency in [1] and in [4] were 61.1 µM (active) and 68.6 µM (active), respectively. Further, the Potency result in experiment [2], in experiment [3], in [6] and in experiment [7] was “inactive” in each case. Moreover, the result in experiment [5] and in [8] was inactive.
In the case of `C=CCc1cc(S(=O)(=O)c2ccc(O)c(CC=C)c2)ccc1O`, the Potency result in experiment [9], in [2], in experiment [3], in experiment [6] and in experiment [7] was “inactive” each time. Moreover, in experiment [4], the Potency is 27.3 µM (active). Moreover, the outcome in experiment [5] and in experiment [8] was inactive.
Take `CCCCC[C@H](O)/C=C/[C@@H]1[C@@H](C/C=C\CCCC(=O)O)[C@@H](O)C[C@H]1O`: the Potency entry in experiment [9], in experiment [2], in experiment [3], in experiment [4], in experiment [6] and in [7] was “inactive” each time. In addition, the molecule was classed as inactive in experiment [5] and in [8].
Take `CCCn1c(=O)[nH]c(=O)c2[nH]cnc21`: the Potency result in experiment [1], in experiment [2], in experiment [3], in [4], in [6] and in experiment [7] was “inactive” throughout. The result in experiment [5] and in experiment [8] was inactive.
For `CC(=O)N(C)C`, the molecule was classed as inactive in experiment [5] and in [8]. The Potency result in [6] and in [7] was “inactive” throughout.
Turning to `CC(=O)[C@]1(O)Cc2c(O)c3c(c(O)c2[C@@H](O[C@H]2C[C@H](N)[C@H](O)[C@H](C)O2)C1)C(=O)c1ccccc1C3=O`, the Potency in experiment [9] is 0.841 µM (active); in [2], 15 µM (active); in experiment [4], 5.55 µM (active); in [6], 12.6 µM (active). For the same molecule, the Potency result in experiment [3] and in experiment [7] was “inactive” throughout. The call in experiment [5] and in experiment [8] was inactive.
As to `CCOc1ccc([N+](=O)[O-])cc1`, the Potency result in experiment [9], in [6] and in experiment [7] was “inactive” throughout. Also, the Potency in experiment [1] is 62 µM (active); in [3], 55.3 µM (active); in experiment [4], 3.91 µM (active). Moreover, the outcome in experiment [8] was inactive.
